Measured potencies and affinities stand elsewhere. A number with no mark means an inactive call.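 Rule for the calls: active = fitted half-maximal concentration for loss of cell signal no higher than twice the top valid tested concentration; inconclusive = flat curve at 30 to 70% inhibition, or poor fit; inactive = flat within 30%, signal rise, or potency above limit.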

The experiment is described as follows: MDA-MB-231 cell growth inhibition, dose response, cytotoxicity control for RAD54 inhibitor project, CellTiter-Glo luminescence, cherry-pick (AID 651692).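 Note: 0% = median of sample compound wells and -100% = staurosporine control wells; more negative values mean stronger loss of viable cell signal.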 Particulars: MDA-MB-231 viability, 24 h; series mostly up to 26 µM; activity change, negative = growth inhibition: at the top concentration. On the technique in general: In ATP-based viability assays light output follows the ATP content of the culture.
For `O=C(Nc1cccc(Br)c1)c1cc(S(=O)(=O)N2CCOCC2)cs1`, the “activity change, negative = growth inhibition” value is 7.46%.
With `Cc1ccc2nc(C)c3c(c2c1)N(c1ccc(F)cc1)CC3` the figure was -8.5%; with `CN1CCN(c2ccc(Nc3ccnc4cc(Cl)ccc34)cc2)CC1`, -10.8%; with `O=C(Nc1ccc2c(c1)OCO2)c1cc(-c2ccncc2)nc2ccccc12`, -13.1%.
Next, `c1ccc(-c2nc(NCCCN3CCOCC3)c3ccccc3n2)cc1`: 4.75%; `CC(CCCN1CCCC1)Nc1ccnc2cc(Cl)ccc12` (stereo not given): 2.72%; `COC(=O)c1c(NC(=O)c2ccco2)sc2c1CCN(C(C)C)C2`: -0.516%.
Regarding `CCCN(CCC)CCCNC(=S)Nc1ccc2nc(N3CCCC3)cc(C)c2c1`, the “activity change, negative = growth inhibition” value was -3.41%.
As to `COc1cc(OC)c2nc(C)c3c(c2c1)N(c1ccc(O)cc1)CC3`, the “activity change, negative = growth inhibition” value was 6.2%.
As for `CCOC(=O)c1c(C)n(C)c2ccc(OCC(O)CN3CCN(C)CC3)cc12` (stereo not given), the “activity change, negative = growth inhibition” value is 9.74%.
Next, `O=C(CS(=O)(=O)c1ccccc1)Nc1ccc(Br)cn1`: 8.12%; `CCN(CC)CCn1c2ccccc2c2nc3ccccc3nc21`: 1.86%; `COc1ccc(C(=O)Nc2ccc3nc(N4CCN(C)CC4)cc(C)c3c2)c(OC)c1`: -11%.
Next, `Cc1c(O)c(CN(C)C)cc2c1oc(=O)c1ccccc12`: 7.59%.
Regarding `CN(C)CCNC(=O)c1cccc(-c2cnc3c(NC=O)cc(-c4ccc(S(C)(=O)=O)cc4)cn23)c1`, the “activity change, negative = growth inhibition” value is 5.28%.
Turning to `Cc1nc2ccccc2c2oc(C(=O)NCCN3CCCCC3C)cc12` (stereo not given), the “activity change, negative = growth inhibition” value is 7.34%.
Consider `CCCCN(CC)CCCNC(=S)Nc1ccc2nc(N3CCN(C)CC3)cc(C)c2c1`, for which the “activity change, negative = growth inhibition” value is -1.01%.
Next, `Cc1ccc(-c2nc(NCCCO)c3ccccc3n2)cc1`: -3.38%; `COc1ccc(-c2cc(NC=O)c3ncc(-c4cccc(C(=O)NCCN(C)C)c4)n3c2)cc1`: -4.06%.
Next, `CCN(CC)CC(=O)Nc1cc(N(C)C)nc2ccccc12`: 9.38%.
